# Measurements reported in the supplement of paper PMC7801607.
# What was measured:
# CHO = experiment: % viability of CHO cells (MTT); higher = less toxic; details: 48 h
# Procedure, shortened: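 Percent viability of CHO cells, relative to untreated cells, was read colorimetrically by tetrazolium (MTT) assay. Cells were seeded at 10^6 cells/well and treated for 48 h with compound at 2 or 20 µM in fresh medium.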
# HepG2-A16-CD81 = experiment: % inhibition of HepG2 viability (CellTiter-Glo); higher = more toxic; details: 5 µM
# [1] = tested on: Plasmodium falciparum NF54 stage IV/V gametocytes; experiment: % inhibition of gametocyte viability (PrestoBlue); higher = more inhibition; details: 48 h
# Procedure, shortened: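 Stage IV/V NF54 gametocytes were exposed to compound at 1 or 5 µM for 48 h at 37 °C under stationary, hypoxic conditions, then read by PrestoBlue fluorescence at 612 nm. The percent inhibition of gametocyte viability was normalised to vehicle and kill controls from one run.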
# [2] = tested on: Plasmodium falciparum NF54 asexual blood stage; experiment: % inhibition of asexual blood stage proliferation (pLDH); higher = more inhibition; details: 72 h
# Procedure, shortened: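 Ring-stage cultures of Plasmodium falciparum NF54 at 1% haematocrit and 2% parasitaemia were treated with compound at 2 or 20 µM in 96-well plates and kept for 72 h at 37 °C under 4% CO2, 3% O2 and 93% N2. Parasite survival was measured by the parasite lactate dehydrogenase assay, read colorimetrically at 620 nm. Percent inhibition of asexual proliferation was calculated relative to control wells, and the screen was carried out on two separate occasions.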
# [3] = tested on: Plasmodium falciparum NF54 stage IV/V gametocytes; experiment: % inhibition of gametocyte viability (ATP bioluminescence); higher = more inhibition; details: 24 h
# Procedure, shortened: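 Stage IV/V NF54 gametocytes were enriched on density gradients and seeded at 30,000 per well in 96-well plates with compound at 1 or 5 µM. Plates were incubated for 24 h at 37 °C. ATP was measured with the Promega BacTiter Glo bioluminescence system. Percent inhibition of gametocyte viability was normalised to DMSO and kill controls from a single run.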
# [4] = tested on: Plasmodium falciparum NF54 stage IV/V gametocytes; experiment: % inhibition of gametocyte viability (luciferase reporter); higher = more inhibition; details: 48 h
# Procedure, shortened: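 Luminescence from 30 µL lysate combined with 30 µL Promega luciferin substrate was recorded on a GloMax-Multi+ reader using 10 s integration. The lysate came from stage IV/V NF54-Pfs16-GFP-Luc gametocytes (2% gametocytaemia, 2% haematocrit) held with compound at 1 or 5 µM for 48 h at 37 °C under stationary, hypoxic conditions. Percent inhibition was normalised against controls run once.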
# [5] = tested on: Plasmodium berghei ANKA liver stage in HepG2-A16-CD81; experiment: % inhibition of liver stage parasite viability (luciferase); higher = more inhibition; details: 5 µM; 48 h
# Description: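 Single-concentration screen of the MMV Pandemic Response Box. P. falciparum NF54 asexual blood stages: pLDH assay, 72 h at 37 °C, 2 and 20 µM, n=2. Stage IV/V gametocytes (NF54): luciferase reporter (NF54-Pfs16-GFP-Luc, 48 h), ATP bioluminescence (24 h) and PrestoBlue (48 h) at 1 and 5 µM, n=1. P. berghei liver stage (luciferase in HepG2-A16-CD81, 48 h post infection) at 5 µM, n=4. All normalised to DMSO and kill controls as % inhibition.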
# 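Throughout, for % inhibition of HepG2 viability (CellTiter-Glo): HepG2-A16-CD81 hepatoma cells plated as in the liver-stage assay but without sporozoites, with DMSO wells as negative and 25 µM puromycin as positive control.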
SMILES,% viability of CHO cells (CHO; 2 µM),% viability of CHO cells (CHO; 20 µM),% inhibition of HepG2 viability (HepG2-A16-CD81),% inhibition of gametocyte viability ([1]; 1 µM),% inhibition of gametocyte viability ([1]; 5 µM),% inhibition of asexual blood stage proliferation ([2]; 2 µM),% inhibition of asexual blood stage proliferation ([2]; 20 µM),% inhibition of gametocyte viability ([3]; 1 µM),% inhibition of gametocyte viability ([3]; 5 µM),% inhibition of gametocyte viability ([4]; 1 µM),% inhibition of gametocyte viability ([4]; 5 µM),% inhibition of liver stage parasite viability [5]
COc1cccc(N2CCN(C3=Nc4c(F)cccc4[C@H](CC(=O)O)N3c3cc(C(F)(F)F)ccc3OC)CC2)c1,90.8%,116%,5.59%,11.1%,1.05%,22.9%,84.4%,< 0%,< 0%,< 0%,6.89%,21.2%
CCOC(=O)N[C@@H]1CC[C@@H]2[C@@H](C1)C[C@H]1C(=O)O[C@H](C)[C@H]1[C@H]2/C=C/c1ccc(-c2cccc(F)c2)cn1,72.3%,62.2%,7.92%,15.9%,-0.253%,42.6%,71.5%,17.7%,33%,7.62%,27.4%,33.5%
N[C@@H]1CN(c2c(F)cc3c(=O)c(C(=O)O)cn([C@@H]4C[C@@H]4F)c3c2Cl)CC12CC2,94.4%,69.3%,-1.55%,< 0%,10.3%,36.2%,99.6%,< 0%,< 0%,0.138%,< 0%,-19.2%
COc1ccc(SCC(=O)N2c3ccccc3Sc3ccccc32)cc1,91%,110%,7.46%,< 0%,< 0%,0.401%,35.5%,< 0%,< 0%,< 0%,< 0%,31.1%
c1cnc(NCc2ccc(CNc3ncccn3)cc2)nc1,85.1%,77.7%,-9.29%,9.96%,14.8%,13.7%,35.1%,< 0%,< 0%,3.69%,< 0%,25.6%
CCCCSc1nc(N)c2[nH]c(=O)c(=O)n(Cc3ccccc3)c2n1,114%,55.2%,4.02%,1.71%,21.9%,14.9%,14.6%,< 0%,< 0%,< 0%,< 0%,-9.6%
CC(C)c1ccc(COc2cccc(-c3cc(S(C)=O)c(C#N)c(=O)[nH]3)c2)cc1 (stereo not given),91%,106%,3.83%,< 0%,28.5%,18%,56.2%,51.9%,82.8%,< 0%,< 0%,32.5%
O[C@@](Cn1cnnn1)(c1ccc(F)cc1F)C(F)(F)c1ccc(-c2ccc(OCC(F)(F)F)cc2)cn1,92.3%,95.9%,13%,1.61%,22.4%,7.2%,82.5%,< 0%,25.9%,< 0%,3.57%,40%
Cc1nc(N(C)C(=O)Cc2ccc(-c3ccccn3)cc2)sc1S(N)(=O)=O,85.2%,59.1%,-0.405%,20.7%,39.1%,-8.1%,-31.8%,4.11%,< 0%,17.6%,< 0%,24.8%
CC(=O)N1c2ccccc2NC2=C(C(=O)CC(C)(C)C2)C1c1ccc(OCc2ccccc2)cc1 (stereo not given),119%,85.5%,-5.09%,27.1%,24.2%,-13.1%,76.9%,1.11%,3.14%,9.92%,< 0%,27.4%
O=C(NCc1ncc(C(F)(F)F)cc1Cl)c1c(Cl)cccc1Cl,91.7%,72.6%,2.83%,< 0%,3.98%,18.8%,1.98%,< 0%,< 0%,< 0%,< 0%,34.7%
CN(Cc1ccc(C(C)(C)C)cc1)Cc1cccc2ccccc12,92.4%,110%,2.12%,7.34%,8.91%,-5.03%,71.1%,< 0%,< 0%,< 0%,< 0%,10.2%
NCCCc1ccccc1C(=O)Nc1ncc([N+](=O)O)s1,104%,62.7%,0.282%,32.9%,23.9%,-16.4%,-1.52%,0.0401%,< 0%,< 0%,< 0%,7.1%
CSC[C@H]1CN(Cc2c[nH]c3c(N)ncnc23)C[C@@H]1O,68.9%,46.2%,8.54%,< 0%,< 0%,14.2%,8.91%,< 0%,< 0%,< 0%,6.79%,40.2%
O=C(NC(=O)N1CCCc2ccccc21)c1cccc(Cl)c1,99.8%,116%,1.03%,< 0%,< 0%,-12.6%,10.3%,< 0%,< 0%,< 0%,< 0%,11.4%
CCCCCCCCC(CP(=O)(O)C(C)N)C(=O)O (stereo not given),97.4%,137%,-1.01%,< 0%,< 0%,17.8%,95.7%,< 0%,< 0%,< 0%,10.2%,24.3%
N=C(N)c1ccc(COc2ccc(Cl)cc2)cc1,103%,102%,2.38%,< 0%,11.4%,11.1%,89.9%,0.321%,4.27%,< 0%,< 0%,-17.2%
CN(C)CCNC(=O)c1cccc2cccnc12,70.5%,19.6%,-1.05%,< 0%,< 0%,9.84%,-0.35%,< 0%,< 0%,< 0%,10.1%,16.5%

SMILES,% viability of CHO cells (CHO; 2 µM),% viability of CHO cells (CHO; 20 µM),% inhibition of HepG2 viability (HepG2-A16-CD81),% inhibition of gametocyte viability ([1]; 1 µM),% inhibition of gametocyte viability ([1]; 5 µM),% inhibition of asexual blood stage proliferation ([2]; 2 µM),% inhibition of asexual blood stage proliferation ([2]; 20 µM),% inhibition of gametocyte viability ([3]; 1 µM),% inhibition of gametocyte viability ([3]; 5 µM),% inhibition of gametocyte viability ([4]; 1 µM),% inhibition of gametocyte viability ([4]; 5 µM),% inhibition of liver stage parasite viability [5]
O=C(CSc1nnc(Br)n1-c1ccc(C2CC2)c2ccccc12)Nc1ccc(C(=O)O)cc1Cl,98.5%,61.4%,-1.62%,15.4%,20.5%,3.71%,46.7%,< 0%,< 0%,< 0%,< 0%,27.6%
Nc1nc(Nc2ccc3nc(-c4ccc(F)cc4)cc(N)c3c2)cc(-c2ccccc2)n1,-4.05%,-8.47%,-4.55%,32.5%,84.6%,83%,96.9%,95.5%,95%,98.5%,98.6%,13.6%
O=C(Nc1ccc(-c2ccccc2)cc1)C1=C(O)C(Cc2ccccc2)OC1=O (stereo not given),93.6%,90.4%,13.1%,< 0%,13.8%,39.5%,101%,< 0%,< 0%,< 0%,< 0%,44.3%
O=C(O)C[C@H]1CC[C@H](c2ccc(-c3ccc(Nc4ccc(C(F)(F)F)nc4)cn3)cc2)CC1,115%,77.1%,4.22%,24.3%,3.88%,24.2%,39.5%,7.64%,6.34%,< 0%,< 0%,39.5%
CC(=O)Nc1cc(NS(=O)(=O)c2ccc(Cl)cc2)cc2c(Cl)n[nH]c12,108%,81.2%,2.74%,21.4%,50%,20.6%,75%,6.24%,3.03%,< 0%,< 0%,11.8%
O=C(/C=C\n1cnc(-c2cc(C(F)(F)F)cc(C(F)(F)F)c2)n1)NNc1ccccn1,117%,91.3%,31.8%,10.8%,< 0%,13.9%,40%,< 0%,< 0%,13.4%,< 0%,16.2%
O=C(O)c1cc(-c2ccccc2)nc2ccccc12,114%,94%,-0.148%,< 0%,< 0%,27%,90.2%,1.38%,< 0%,1.7%,< 0%,38.5%
CN(C)CCCOc1ccc(-c2ccc3ncc4c(c3c2)n(C2CCOCC2)c(=O)n4C)cn1,99.8%,75.9%,4%,61.8%,91.9%,68.1%,57.1%,18.7%,33.7%,78.1%,92%,64.6%
Nc1nc(O)c(Br)c(-c2ccccc2)n1,89.3%,61.8%,7.28%,< 0%,16.6%,6.53%,33.7%,< 0%,< 0%,1.49%,9.71%,5.43%
NC(=O)c1ccccc1NC(=O)c1ccc(C(=O)Nc2ccccc2C(N)=O)cc1,87.5%,120%,0.348%,< 0%,< 0%,5.85%,13.6%,< 0%,< 0%,< 0%,0.0831%,42%
COc1cc(Cc2cnc(N)nc2N)cc(OC)c1OC,111%,126%,1.34%,4.58%,22.2%,23.4%,33.1%,0.869%,< 0%,< 0%,< 0%,66.4%
O=C1NC(=S)N/C1=C\c1cc(Br)cc(Br)c1O,91.8%,63.5%,-2.5%,1.86%,< 0%,10.8%,17.1%,< 0%,< 0%,< 0%,< 0%,-2.17%
O=C(NC(=O)N1CCCc2ccccc21)c1ccc(Cl)cc1Cl,95.4%,99.1%,-0.619%,0.538%,13.4%,1.37%,-6.87%,< 0%,< 0%,< 0%,< 0%,36.8%
CO[C@@]1(NC(=O)Cc2cccs2)C(=O)N2C(C(=O)O)=C(COC(N)=O)CS[C@@H]21,114%,143%,-4.03%,11.3%,20.3%,20%,88.8%,0.48%,< 0%,< 0%,2.58%,11.5%
CCCCCCCc1[nH]c2ccccc2c(=O)c1O,96.8%,107%,24.8%,< 0%,< 0%,22.4%,83.6%,< 0%,< 0%,< 0%,< 0%,72.5%
Nc1nc(F)nc2c1ncn2[C@H]1O[C@@H](CO)[C@H](O)[C@@H]1O,33.8%,4.44%,77.8%,21.2%,19.8%,67.3%,72.4%,11.1%,< 0%,4.93%,35.8%,76%
O=S(=O)(Nc1cccc2cccnc12)c1ccccc1,85%,121%,5.35%,4.79%,< 0%,8.89%,70%,< 0%,< 0%,< 0%,< 0%,0.562%
